According to PubChem BioAssay (NCATS):
Several values for one entry are separate records, joined by “and”; a condition that tells them apart may be missing. Identical values can stand only once. Records with an inconclusive call do not appear. The source holds several records for some structures; these can differ, active in one and inactive in another. Activity calls are given as the source filed them. Unless noted, calls follow the shape of the dose curve; as a rule, active = well fitted curve in the direction sought with a large enough effect; inconclusive = small, poorly fitted or top-dose-only effect, or another doubt; inactive = no such curve, though single readings can be large; an effect the other way counts as inactive or inconclusive.

Tests used:
[1] = P-glycoprotein substrates identified in KB-8-5-11 adenocarcinoma cell line, qHTS therapeutic library screen (AID 1346987); also: nearly all actives have a fitted effect of over 65% in size; also: potency is read from the fitted curve at half-maximal effect
Summary of the method: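 Compounds are pinned in dose-response onto KB-8-5-11 cells (500 cells/well, colchicine-free medium) and left 72 h at 37 degree C. CellTiter-Glo luminescence then yields AC50 values.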

[2] = Natriuretic polypeptide receptor (hNpr1) antagonism - Pilot counterscreen GloSensor control cell line (AID 1347045; calls by dose curve; also: potency is read from the fitted curve at half-maximal effect)
Summary of the method: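 Control counterscreen: luciferase cGMP-biosensor HEK293 cells (no Npr1) received compound for 30 min at room temperature after GloSensor substrate loading. Luminescence was measured before and 20 min after soluble guanylyl cyclase activation by 50 uM nitroprusside.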

[3] = NS1 protein of Zika virus - qHTS assay to identify small molecule inhibitors in human HEK 293 cells (AID 1347053); also: nearly all actives have a fitted effect of over 55% in size; also: potency is read from the fitted curve at half-maximal effect
Summary of the method: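 In this cell-based screen, HEK 293 cultures received compound for one hour before Zika MR766 at MOI = 0.5. NS1 was quantified 24 hours later by TR-FRET, normalized to virus-free wells and infected wells.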

[4] = target: T1, Tyrosine-protein phosphatase non-receptor type substrate 1 (Homo sapiens) + Leukocyte surface antigen CD47 (Homo sapiens) (UniProt P78324+Q08722); test: CD47-SIRPalpha protein protein interaction - LANCE assay qHTS validation (AID 1347057; active = well fitted curve in the direction sought with a large enough effect in the signal ratio, with a control signal flat, not every such curve was filed as active; the % refers to the signal ratio; also: series mostly up to about 38 µM)
Summary of the method: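 Inhibition of soluble CD47/SIRPalpha ectodomain association by titrated compounds, measured as 665/615 nm time-resolved FRET ratio after sequential 30 min room-temperature incubations.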

[5] = target: T1, Tyrosine-protein phosphatase non-receptor type substrate 1 (Homo sapiens) + Leukocyte surface antigen CD47 (Homo sapiens); test: CD47-SIRPalpha protein protein interaction - HTRF assay qHTS validation (AID 1347058; active = well fitted curve in the direction sought with a large enough effect in the signal ratio, not every such curve was filed as active; the % refers to the signal ratio; also: series mostly up to about 38 µM)
Summary of the method: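 Soluble extracellular domains (6His-CD47, Avi-tag-biotinylated SIRPalpha) in PBS pH 7.4 with 0.05% IGEPAL CA-630. Compounds were preincubated 30 min at RT with CD47 and anti-His-Eu, then SIRPalpha and SAV-XL665 were added. TR-FRET 665/615 ratio.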

[6] = target: T1, Tyrosine-protein phosphatase non-receptor type substrate 1 (Homo sapiens) + Leukocyte surface antigen CD47 (Homo sapiens); test: CD47-SIRPalpha protein protein interaction - Alpha assay qHTS validation (AID 1347059);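 also: bead proximity luminescence from CD47 binding SIRPalpha after compound preincubation with SIRPalpha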
Summary of the method: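 In PBS (pH 7.4) with 0.05% IGEPAL CA-630, compound is preincubated with biotin-Avi-SIRPalpha ectodomain before His-CD47 ectodomain and affinity beads are added. Light-protected room-temperature incubations; AlphaScreen readout.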

[7] = target: Parathyroid hormone/parathyroid hormone-related peptide receptor (Homo sapiens) (UniProt Q03431); test: qHTS for PTHR1 Agonists: Optimization Screen against the NCGC LOPAC library (AID 1347079);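 also: GloSensor cAMP luminescence in HEK-293 GP2 cells expressing human PTHR1 with IBMX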
Summary of the method: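 HEK-293 GP2 cells, PTHR1 + GloSensor cAMP; 3000 cells/well, o/n. Luciferin + IBMX 0.5mM each (stock), 1 hr 37C. Cpd titration, 1 hr 37C. Lum after 15 min RT. Ctrl M-PTH(1-15) top 10uM.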

[8] = qHTS of pediatric cancer cell lines to identify multiple opportunities for drug repurposing: Primary screen for DAOY cells (AID 1347090); also: nearly all actives have a fitted effect of over 55% in size; also: potency is read from the fitted curve at half-maximal effect
Summary of the method: (§1)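 Eight- or eleven-point concentration series, 48 h treatment at 37 degrees C in growth media; readout CellTiter-Glo luminescence. Potency and efficacy were taken from the concentration-response curves.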

[9] = qHTS of pediatric cancer cell lines to identify multiple opportunities for drug repurposing: Primary screen for SJ-GBM2 cells (AID 1347091); also: potency is read from the fitted curve at half-maximal effect
Summary of the method: as §1

[10] = qHTS of pediatric cancer cell lines to identify multiple opportunities for drug repurposing: Primary screen for A673 cells (AID 1347092); also: nearly all actives have a fitted effect of over 45% in size; also: potency is read from the fitted curve at half-maximal effect
Summary of the method: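 Luminescence from CellTiter-Glo, taken after 15 min at room temperature, served as the proxy for metabolically active cells following 48 h treatment. Both potency and efficacy were taken from curves fitted to the titration data.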

[11] = qHTS of pediatric cancer cell lines to identify multiple opportunities for drug repurposing: Primary screen for BT-37 cells (AID 1347094); also: potency is read from the fitted curve at half-maximal effect
Summary of the method: (§2)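 Following a 5-hour attachment period, cells at 500-1,000/well received compounds and were cultured for 48 hours. CellTiter-Glo was added and luminescence read to estimate viable, metabolically active cells.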

[12] = qHTS of pediatric cancer cell lines to identify multiple opportunities for drug repurposing: Primary screen for NB-EBc1 cells (AID 1347095)
Summary of the method: as §2

[13] = qHTS of pediatric cancer cell lines to identify multiple opportunities for drug repurposing: Primary screen for U-2 OS cells (AID 1347096); also: nearly all actives have a fitted effect of over 50% in size
Summary of the method: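 Cells (500-1,000/well) in growth media were settled 5 h at 37 degrees C, then given compounds for 48 h. Viability was read as CellTiter-Glo luminescence. Primary runs used MIPE at 11 points (0.78 nM-46 µM) and NPC at 8 points (0.59 nM-46 µM); follow-ups used 11 points.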

[14] = qHTS of pediatric cancer cell lines to identify multiple opportunities for drug repurposing: Primary screen for Saos-2 cells (AID 1347097); also: nearly all actives have a fitted effect of over 40% in size; also: potency is read from the fitted curve at half-maximal effect
Summary of the method: as §2

[15] = qHTS of pediatric cancer cell lines to identify multiple opportunities for drug repurposing: Primary screen for SK-N-SH cells (AID 1347098); also: nearly all actives have a fitted effect of over 65% in size; also: potency is read from the fitted curve at half-maximal effect
Summary of the method: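 Cells (500-1,000/well) rested 5 h, then received compounds for 48 h; metabolically active cells were measured by CellTiter-Glo luminescence. Final concentrations spanned up to 46 µM (MIPE, 11-point) or 0.59 nM-46 µM (NPC, 8-point) in primary screens, 11-point in follow-ups.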

[16] = qHTS of pediatric cancer cell lines to identify multiple opportunities for drug repurposing: Primary screen for NB1643 cells (AID 1347099); also: nearly all actives have a fitted effect of over 50% in size; also: potency is read from the fitted curve at half-maximal effect
Summary of the method: as §2

[17] = target: Atrial natriuretic peptide receptor 1 (Homo sapiens) (UniProt P16066); test: Natriuretic polypeptide receptor (hNpr1) antagonism - Pilot screen (AID 1347049; calls by dose curve;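 also: HEK293 cells with hNpr1 and GloSensor cGMP luciferase stimulated by 0.1 nM hNppA; agonist-evoked cGMP luminescence read 20 min after hNppA addition; series mostly up to about 58 µM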)
Summary of the method: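 Cells expressing receptor plus cGMP biosensor are seeded and incubated overnight at 37C, then loaded with GloSensor reagent (2% final) at room temperature for 2 h. Library compounds go on for 30 min. A pre-read precedes agonist (hNppA, 0.1 nM final) and a 20-min readout.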

[18] = target: Atrial natriuretic peptide receptor 2 (Homo sapiens) (UniProt P20594); test: Natriuretic polypeptide receptor (hNpr2) antagonism - Pilot subtype selectivity assay (AID 1347050; calls by dose curve)
Summary of the method: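 Read-out: GloSensor luminescence (CCD imager), baseline vs post-stimulation. HEK293 cells expressing hNpr2; compounds pre-incubated 30-50 min at ambient temperature; hNppC 1 nM final, 20 min.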

[19] = qHTS of pediatric cancer cell lines to identify multiple opportunities for drug repurposing: Primary screen for TC32 cells (AID 1347089); also: nearly all actives have a fitted effect of over 60% in size; also: potency is read from the fitted curve at half-maximal effect
Summary of the method: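 qHTS, TC32, 48 h drug treatment, CellTiter-Glo luminescence as a proxy for metabolically active cells; primary top concentration 46 µM (MIPE 11-pt, NPC 8-pt); confirmatory 11-pt.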

[20] = qHTS of pediatric cancer cell lines to identify multiple opportunities for drug repurposing: Primary screen for SK-N-MC cells (AID 1347093); also: potency is read from the fitted curve at half-maximal effect
Summary of the method: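 Metabolically active cells were quantified by ATP-dependent luminescence (CellTiter-Glo, 15 min at room temperature) following 48 h treatment. Cells had been plated at 500-1,000 per well and settled for 5 h beforehand.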

Measured: Potency

Chain of Parathyroid hormone/parathyroid hormone-related peptide receptor (Homo sapiens) (Q03431 whole entry, looked up): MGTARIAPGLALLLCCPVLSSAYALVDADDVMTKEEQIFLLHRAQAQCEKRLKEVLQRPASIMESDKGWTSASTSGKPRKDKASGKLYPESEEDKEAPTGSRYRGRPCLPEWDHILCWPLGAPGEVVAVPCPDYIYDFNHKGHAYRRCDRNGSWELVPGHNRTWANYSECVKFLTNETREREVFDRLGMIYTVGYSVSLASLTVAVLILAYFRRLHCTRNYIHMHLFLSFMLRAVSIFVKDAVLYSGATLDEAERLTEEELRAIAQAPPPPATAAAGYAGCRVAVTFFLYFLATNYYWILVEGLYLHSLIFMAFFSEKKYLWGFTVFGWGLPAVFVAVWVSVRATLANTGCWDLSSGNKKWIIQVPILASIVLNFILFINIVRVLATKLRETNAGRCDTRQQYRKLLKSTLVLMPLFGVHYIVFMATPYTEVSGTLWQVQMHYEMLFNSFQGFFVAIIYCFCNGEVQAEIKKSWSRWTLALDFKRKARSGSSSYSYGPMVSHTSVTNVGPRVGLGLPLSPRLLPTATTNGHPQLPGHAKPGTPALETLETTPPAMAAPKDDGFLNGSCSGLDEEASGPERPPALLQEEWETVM
T1 sequence (P78324 whole entry, looked up, the tested form may be a part): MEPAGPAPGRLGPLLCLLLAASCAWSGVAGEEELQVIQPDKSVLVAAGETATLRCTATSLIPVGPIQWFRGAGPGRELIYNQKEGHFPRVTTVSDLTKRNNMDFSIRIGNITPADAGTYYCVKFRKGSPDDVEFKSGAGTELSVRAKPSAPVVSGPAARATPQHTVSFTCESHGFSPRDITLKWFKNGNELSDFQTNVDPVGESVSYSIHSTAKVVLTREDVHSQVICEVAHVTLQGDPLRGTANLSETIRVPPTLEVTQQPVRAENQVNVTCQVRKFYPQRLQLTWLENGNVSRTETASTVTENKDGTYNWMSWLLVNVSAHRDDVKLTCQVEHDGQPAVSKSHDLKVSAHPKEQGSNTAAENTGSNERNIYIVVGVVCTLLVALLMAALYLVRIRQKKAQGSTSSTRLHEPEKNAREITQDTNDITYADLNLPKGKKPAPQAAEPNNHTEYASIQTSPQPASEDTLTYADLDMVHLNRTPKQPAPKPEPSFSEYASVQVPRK
T1 sequence (Q08722 whole entry, looked up, the tested form may be a part): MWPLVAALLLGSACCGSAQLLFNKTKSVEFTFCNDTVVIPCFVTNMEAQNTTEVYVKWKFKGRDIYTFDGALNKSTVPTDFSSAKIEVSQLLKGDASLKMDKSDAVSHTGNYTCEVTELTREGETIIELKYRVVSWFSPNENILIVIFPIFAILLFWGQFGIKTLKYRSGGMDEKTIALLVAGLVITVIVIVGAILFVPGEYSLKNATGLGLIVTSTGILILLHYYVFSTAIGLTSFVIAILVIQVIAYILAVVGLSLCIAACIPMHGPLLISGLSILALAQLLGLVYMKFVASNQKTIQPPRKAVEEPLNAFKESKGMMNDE
Chain of Atrial natriuretic peptide receptor 2 (Homo sapiens) (P20594 whole entry, looked up): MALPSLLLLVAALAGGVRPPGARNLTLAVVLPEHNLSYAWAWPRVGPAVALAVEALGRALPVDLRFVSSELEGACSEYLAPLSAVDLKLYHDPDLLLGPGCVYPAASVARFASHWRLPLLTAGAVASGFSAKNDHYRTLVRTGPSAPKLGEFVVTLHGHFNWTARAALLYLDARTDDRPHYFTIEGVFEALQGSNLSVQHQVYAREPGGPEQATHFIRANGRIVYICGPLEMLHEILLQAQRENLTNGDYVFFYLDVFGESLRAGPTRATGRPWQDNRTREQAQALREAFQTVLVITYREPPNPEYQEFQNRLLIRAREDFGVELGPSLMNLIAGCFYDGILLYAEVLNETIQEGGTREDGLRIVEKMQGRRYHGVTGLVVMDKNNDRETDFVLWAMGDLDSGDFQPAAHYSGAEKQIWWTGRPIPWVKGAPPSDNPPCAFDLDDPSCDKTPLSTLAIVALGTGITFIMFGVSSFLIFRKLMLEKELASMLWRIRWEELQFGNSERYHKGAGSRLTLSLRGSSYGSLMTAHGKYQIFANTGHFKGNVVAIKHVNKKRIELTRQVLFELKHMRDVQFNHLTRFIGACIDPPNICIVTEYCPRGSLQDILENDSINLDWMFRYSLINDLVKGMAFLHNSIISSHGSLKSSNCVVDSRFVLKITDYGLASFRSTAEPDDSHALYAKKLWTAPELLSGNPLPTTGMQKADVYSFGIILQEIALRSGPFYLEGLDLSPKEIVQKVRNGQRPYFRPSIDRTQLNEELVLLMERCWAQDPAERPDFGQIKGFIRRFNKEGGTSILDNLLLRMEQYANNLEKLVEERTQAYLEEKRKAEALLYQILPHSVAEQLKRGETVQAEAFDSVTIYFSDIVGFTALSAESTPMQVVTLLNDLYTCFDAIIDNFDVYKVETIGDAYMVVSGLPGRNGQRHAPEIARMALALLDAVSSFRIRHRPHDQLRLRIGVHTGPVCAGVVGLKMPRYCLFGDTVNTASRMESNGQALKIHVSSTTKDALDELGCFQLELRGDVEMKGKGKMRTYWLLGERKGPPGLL
Chain of Atrial natriuretic peptide receptor 1 (Homo sapiens) (P16066 whole entry, looked up): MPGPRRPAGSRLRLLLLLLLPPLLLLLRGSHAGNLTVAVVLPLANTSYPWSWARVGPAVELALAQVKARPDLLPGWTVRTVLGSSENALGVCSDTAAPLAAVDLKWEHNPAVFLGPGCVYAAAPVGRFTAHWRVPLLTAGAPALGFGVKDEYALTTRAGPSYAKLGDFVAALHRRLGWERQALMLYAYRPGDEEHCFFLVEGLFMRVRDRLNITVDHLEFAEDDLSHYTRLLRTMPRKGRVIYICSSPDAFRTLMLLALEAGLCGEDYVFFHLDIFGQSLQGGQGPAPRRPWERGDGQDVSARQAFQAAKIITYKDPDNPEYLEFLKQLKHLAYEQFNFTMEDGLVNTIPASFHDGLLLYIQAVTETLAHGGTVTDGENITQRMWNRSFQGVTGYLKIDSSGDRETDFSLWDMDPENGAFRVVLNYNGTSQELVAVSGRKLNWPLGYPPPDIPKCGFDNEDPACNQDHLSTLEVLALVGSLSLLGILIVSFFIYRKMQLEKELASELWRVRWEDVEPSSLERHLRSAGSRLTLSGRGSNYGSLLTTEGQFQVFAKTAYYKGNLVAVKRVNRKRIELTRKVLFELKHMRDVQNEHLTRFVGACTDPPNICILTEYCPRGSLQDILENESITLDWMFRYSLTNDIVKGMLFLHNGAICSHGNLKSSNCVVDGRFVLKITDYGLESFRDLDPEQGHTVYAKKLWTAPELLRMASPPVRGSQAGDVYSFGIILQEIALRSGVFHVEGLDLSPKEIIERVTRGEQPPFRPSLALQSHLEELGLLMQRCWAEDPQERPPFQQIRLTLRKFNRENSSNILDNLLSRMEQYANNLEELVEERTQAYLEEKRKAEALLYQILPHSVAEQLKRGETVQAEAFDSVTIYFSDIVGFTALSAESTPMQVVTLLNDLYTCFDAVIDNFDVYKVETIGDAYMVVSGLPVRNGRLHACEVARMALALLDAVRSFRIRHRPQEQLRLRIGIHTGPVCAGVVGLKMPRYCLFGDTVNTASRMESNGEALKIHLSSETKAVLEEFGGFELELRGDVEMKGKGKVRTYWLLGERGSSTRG

Cc1c(OCC(F)(F)F)ccnc1CS(=O)c1nc2ccccc2[nH]1 (stereo unspecified)
not listed: [17] | [18] | [19] | [20]
inactive: all other assays above

NCCCCNCCCN
active: [20] 3.32 µM | [15] 7.64 µM | [16] 4.18 µM
not listed: [10] | [14]
inactive: all other assays above

O=C(O)c1cccnc1Nc1cccc(C(F)(F)F)c1
active: [20] 26.6 µM
not listed: [2]
inactive: all other assays above

CC(=O)O[C@H]1C(=O)[C@@]2(C)C([C@H](OC(=O)c3ccccc3)[C@]3(O)C[C@H](OC(=O)[C@H](O)[C@@H](NC(=O)c4ccccc4)c4ccccc4)C(C)=C1C3(C)C)[C@]1(OC(C)=O)CO[C@@H]1C[C@@H]2O (stereo partly specified)
active: [1] 209 nM and 1.01 µM | [3] 0.0066 µM | [19] 0.0017 µM | [20] 0.001 µM
inactive: [2] | [18] | [7] | [13] | [15]

CN(C)CCCC1(c2ccc(F)cc2)OCc2cc(C#N)ccc21 (stereo unspecified)
active: [10] 29.6 µM | [20] 11.8 µM | [16] 16.6 µM
not listed: [8] | [11] | [14] | [15] | [19]
inactive: all other assays above

Clc1ccc2c(N3CCN(CCCN4CCN(c5ccnc6cc(Cl)ccc56)CC4)CC3)ccnc2c1
not listed: [2] | [7] | [10] | [17] | [18] | [19]
inactive: all other assays above

CC(C)c1ccc2c(c1)c(SC(C)(C)C)c(CC(C)(C)C(=O)O)n2Cc1ccc(Cl)cc1
active: [2] 13.1 µM | [8] 23.5 µM | [9] 20.9 µM | [20] 8.33 µM | [11] 27.3 µM | [14] 29.6 µM | [16] 16.6 µM
not listed: [10] | [12] | [15] | [19]
inactive: all other assays above

O=c1cc(N2CCOCC2)oc2c(-c3ccccc3)cccc12
inactive: [2] | [17] | [18] | [3] | [4] | [5] | [6] | [7] | [13]
active: [1] 5.9 µM and 20 µM | [9] 16.6 µM | [20] 9.35 µM | [16] 20.9 µM

COc1cc2nc(N3CCN(C(=O)C4CCCO4)CC3)nc(N)c2cc1OC (stereo unspecified)
not listed: [4] | [5] | [6] | [10] | [11]
inactive: all other assays above

O=C1c2c(O)cc(O)cc2OC(c2ccc(O)c(O)c2)C1O (stereo unspecified)
active: [20] 4.69 µM | [15] 30.4 µM
not listed: [10] | [14] | [16]
inactive: all other assays above

CN(C)CCc1c[nH]c2ccc(Cn3cncn3)cc12
active: [11] 19.3 µM | [14] 11.8 µM
not listed: [2] | [4] | [5] | [6] | [7] | [17] | [18]
inactive: all other assays above

Cc1nc(-c2ccc(OCC(C)C)c(C#N)c2)sc1C(=O)O
not listed: [2] | [4] | [5] | [6] | [7] | [17] | [18] | [20]
inactive: all other assays above

COCCCOc1ccnc(CS(=O)c2nc3ccccc3[nH]2)c1C (stereo unspecified)
3.66 µM (active) and inactive: [1]
not listed: [2] | [4] | [5] | [6] | [7] | [17] | [18]
inactive: all other assays above

N[C@@H](Cc1cc(I)c(Oc2cc(I)c(O)c(I)c2)c(I)c1)C(=O)O
not listed: [2] | [4] | [5] | [6] | [7] | [17] | [18]
inactive: all other assays above

CN1C(C(=O)Nc2ccccn2)=C(O)c2sccc2S1(=O)=O
not listed: [2] | [4] | [5] | [6] | [7] | [17] | [18]
inactive: all other assays above
